Experiment in all cases: DAPPL (digital affinity profiling via proximity ligation, sequencing); 10 mM Tris-HCl pH 7.5, 50 mM NaCl, 1 mM DTT, 4% glycerol, room temperature, 30 min; GST-TFs on glutathione beads, 16-mer random dsDNA library, 0.1% formaldehyde crosslink after washing; high values mean tight binding
What all share (details): protein: recombinant; tags: N-terminal GST; dsDNA, one strand shown

For one assay, the target named is T1, FLI1 (Homo sapiens, UniProt Q01543 1-452).
T1 sequence: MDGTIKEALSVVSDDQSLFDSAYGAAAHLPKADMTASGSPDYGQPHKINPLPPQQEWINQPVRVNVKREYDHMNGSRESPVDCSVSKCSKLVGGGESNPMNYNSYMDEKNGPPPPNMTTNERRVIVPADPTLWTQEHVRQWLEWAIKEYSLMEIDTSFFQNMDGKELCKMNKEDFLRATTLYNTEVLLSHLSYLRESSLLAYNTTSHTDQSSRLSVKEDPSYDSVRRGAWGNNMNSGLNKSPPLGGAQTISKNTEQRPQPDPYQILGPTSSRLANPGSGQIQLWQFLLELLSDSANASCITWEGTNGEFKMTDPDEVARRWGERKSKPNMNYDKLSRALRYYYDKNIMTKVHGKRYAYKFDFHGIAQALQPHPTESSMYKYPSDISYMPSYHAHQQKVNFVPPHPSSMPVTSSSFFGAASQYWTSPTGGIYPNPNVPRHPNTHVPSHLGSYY
Put shortly:
(§1)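 Human transcription factors fused to GST were expressed in yeast, captured on glutathione beads, given DNA barcodes and pooled with a GST-only negative control. Pools were incubated with 200 nmole of a 16-mer random double-stranded DNA library in Tris/NaCl/DTT/glycerol buffer at room temperature for 30 min. They were then washed, crosslinked with 0.1% formaldehyde, proximity-ligated (BsaI/T4 ligase, 1 h, 37 °C), PCR-amplified and sequenced on an Illumina NextSeq500. Binding signal is each 6-mer's read frequency for a factor divided by its frequency for the GST control.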

The target in a further assay is T2, ELK1 (Homo sapiens, UniProt P19419 1-428).
T2 sequence: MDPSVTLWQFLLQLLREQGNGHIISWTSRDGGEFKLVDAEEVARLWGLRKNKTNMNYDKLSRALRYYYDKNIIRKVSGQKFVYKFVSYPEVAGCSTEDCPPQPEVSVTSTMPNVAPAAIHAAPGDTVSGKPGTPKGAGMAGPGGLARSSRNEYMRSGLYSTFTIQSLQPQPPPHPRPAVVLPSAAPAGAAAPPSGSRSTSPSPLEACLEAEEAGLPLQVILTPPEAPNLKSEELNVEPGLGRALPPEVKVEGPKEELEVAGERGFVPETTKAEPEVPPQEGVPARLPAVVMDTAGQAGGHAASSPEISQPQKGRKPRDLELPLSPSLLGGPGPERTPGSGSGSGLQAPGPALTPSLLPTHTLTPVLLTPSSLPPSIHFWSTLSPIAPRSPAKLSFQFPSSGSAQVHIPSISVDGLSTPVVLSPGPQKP
Put shortly:
as §1

In a further assay the target is T3, GABPA (Homo sapiens, UniProt Q06546 1-454).
T3 sequence: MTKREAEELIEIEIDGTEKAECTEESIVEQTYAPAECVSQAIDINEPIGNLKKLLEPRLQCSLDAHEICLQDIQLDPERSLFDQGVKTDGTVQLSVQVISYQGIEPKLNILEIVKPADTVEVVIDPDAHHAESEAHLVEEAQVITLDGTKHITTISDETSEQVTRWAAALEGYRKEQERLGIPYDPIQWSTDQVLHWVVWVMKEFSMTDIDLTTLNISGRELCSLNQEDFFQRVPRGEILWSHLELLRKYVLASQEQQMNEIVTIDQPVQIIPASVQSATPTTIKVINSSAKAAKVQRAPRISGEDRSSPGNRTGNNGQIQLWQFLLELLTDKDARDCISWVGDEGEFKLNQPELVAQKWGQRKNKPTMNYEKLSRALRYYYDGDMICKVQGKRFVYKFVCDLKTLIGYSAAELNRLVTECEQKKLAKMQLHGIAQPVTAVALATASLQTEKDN
Put shortly:
as §1

For another assay, the target named is T4, ERG (Homo sapiens, UniProt P11308 1-479).
T4 sequence: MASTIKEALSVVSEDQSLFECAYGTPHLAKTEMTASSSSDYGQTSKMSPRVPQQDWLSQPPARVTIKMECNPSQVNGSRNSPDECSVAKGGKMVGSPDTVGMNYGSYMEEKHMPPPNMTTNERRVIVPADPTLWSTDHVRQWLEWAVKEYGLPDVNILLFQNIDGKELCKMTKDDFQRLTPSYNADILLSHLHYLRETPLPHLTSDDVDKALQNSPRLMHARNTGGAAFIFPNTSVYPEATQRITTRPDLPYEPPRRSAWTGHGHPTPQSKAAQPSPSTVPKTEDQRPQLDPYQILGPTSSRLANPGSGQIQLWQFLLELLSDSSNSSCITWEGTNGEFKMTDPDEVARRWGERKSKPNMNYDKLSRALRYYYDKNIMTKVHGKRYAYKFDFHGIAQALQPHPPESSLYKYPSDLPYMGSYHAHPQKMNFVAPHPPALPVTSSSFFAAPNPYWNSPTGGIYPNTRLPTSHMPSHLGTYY
Put shortly:
as §1

For another assay, the target named is ELF1 (Homo sapiens, UniProt P32519 1-619). Put shortly: as §1
Sequence of ELF1 (P32519 whole entry): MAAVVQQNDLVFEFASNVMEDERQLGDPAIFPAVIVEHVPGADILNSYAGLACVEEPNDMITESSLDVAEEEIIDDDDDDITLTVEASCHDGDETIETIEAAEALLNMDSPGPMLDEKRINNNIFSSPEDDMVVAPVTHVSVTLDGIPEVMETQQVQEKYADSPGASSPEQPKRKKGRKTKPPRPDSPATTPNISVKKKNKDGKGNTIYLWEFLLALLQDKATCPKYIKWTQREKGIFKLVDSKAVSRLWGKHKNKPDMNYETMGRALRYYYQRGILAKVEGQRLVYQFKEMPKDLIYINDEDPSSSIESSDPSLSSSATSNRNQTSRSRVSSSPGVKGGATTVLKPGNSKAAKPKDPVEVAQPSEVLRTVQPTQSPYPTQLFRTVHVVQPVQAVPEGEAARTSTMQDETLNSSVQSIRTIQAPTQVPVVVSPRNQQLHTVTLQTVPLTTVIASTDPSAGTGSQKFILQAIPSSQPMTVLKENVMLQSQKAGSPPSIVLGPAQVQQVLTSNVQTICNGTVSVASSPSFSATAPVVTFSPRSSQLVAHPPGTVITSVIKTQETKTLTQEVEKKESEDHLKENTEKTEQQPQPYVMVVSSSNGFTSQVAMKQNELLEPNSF
The next assay addresses T5, EHF (Homo sapiens, UniProt Q9NZC4 1-300).
T5 sequence: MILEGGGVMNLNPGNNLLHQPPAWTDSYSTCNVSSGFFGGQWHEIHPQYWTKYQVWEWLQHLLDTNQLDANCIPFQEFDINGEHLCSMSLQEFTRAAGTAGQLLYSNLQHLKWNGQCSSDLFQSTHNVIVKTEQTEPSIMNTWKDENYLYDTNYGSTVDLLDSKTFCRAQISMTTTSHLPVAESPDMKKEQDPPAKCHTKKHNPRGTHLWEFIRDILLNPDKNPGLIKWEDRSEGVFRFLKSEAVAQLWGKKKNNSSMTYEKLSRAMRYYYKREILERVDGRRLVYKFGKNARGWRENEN
Put shortly: as §1

For a further assay, the target named is SPI1 (Homo sapiens, UniProt P17947 1-270). Put shortly:
as §1

For a further assay, the target named is SPIB (Homo sapiens, UniProt Q01892 1-262). Put shortly: as §1
Sequence of SPIB (Q01892 whole entry): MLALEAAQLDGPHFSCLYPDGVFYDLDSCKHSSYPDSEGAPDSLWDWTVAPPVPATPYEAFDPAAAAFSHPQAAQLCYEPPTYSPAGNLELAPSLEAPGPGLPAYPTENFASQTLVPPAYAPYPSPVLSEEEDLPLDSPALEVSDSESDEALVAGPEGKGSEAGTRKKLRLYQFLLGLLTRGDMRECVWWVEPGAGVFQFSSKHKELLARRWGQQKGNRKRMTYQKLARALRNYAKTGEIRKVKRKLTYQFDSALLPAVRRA
For a further assay, the target named is T6, ELK3 (Homo sapiens, UniProt P41970 1-407).
T6 sequence: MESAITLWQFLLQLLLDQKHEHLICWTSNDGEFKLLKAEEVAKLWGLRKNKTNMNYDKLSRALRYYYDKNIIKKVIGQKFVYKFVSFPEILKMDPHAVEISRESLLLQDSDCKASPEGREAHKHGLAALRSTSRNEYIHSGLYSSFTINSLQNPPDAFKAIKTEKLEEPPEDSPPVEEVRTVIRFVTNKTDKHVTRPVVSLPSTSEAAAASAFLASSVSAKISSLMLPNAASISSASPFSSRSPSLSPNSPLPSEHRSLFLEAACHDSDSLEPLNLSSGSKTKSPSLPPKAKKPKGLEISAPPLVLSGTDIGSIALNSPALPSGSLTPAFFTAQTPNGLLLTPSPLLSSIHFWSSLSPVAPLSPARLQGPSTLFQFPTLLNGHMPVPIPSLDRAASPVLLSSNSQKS
Put shortly: as §1

Consider CTACCG, for which the binding signal is 1.44 fold enrichment (6-mer frequency, TF over GST control) with FLI1; 1.71 fold enrichment (6-mer frequency, TF over GST control) with ELK1; 1.58 fold enrichment (6-mer frequency, TF over GST control) in the assay with GABPA; 1.5 fold enrichment (6-mer frequency, TF over GST control) in the assay with ERG; 1.64 fold enrichment (6-mer frequency, TF over GST control) with ELF1; 1.55 fold enrichment (6-mer frequency, TF over GST control) with EHF. The binding signal was 1.52 fold enrichment (6-mer frequency, TF over GST control) with SPI1; 1.73 fold enrichment (6-mer frequency, TF over GST control) in the assay with SPIB; 1.57 fold enrichment (6-mer frequency, TF over GST control) with ELK3.
Regarding TCTCAG, the binding signal is 1.4 fold enrichment (6-mer frequency, TF over GST control) in the assay with FLI1; 1.48 fold enrichment (6-mer frequency, TF over GST control) in the assay with ELK1; 1.42 fold enrichment (6-mer frequency, TF over GST control) in the assay with GABPA; 1.43 fold enrichment (6-mer frequency, TF over GST control) with ERG; 1.45 fold enrichment (6-mer frequency, TF over GST control) with ELF1; 1.43 fold enrichment (6-mer frequency, TF over GST control) with EHF. Further, the binding signal in the assay with SPI1 is 1.55 fold enrichment (6-mer frequency, TF over GST control); with SPIB it was 1.39 fold enrichment (6-mer frequency, TF over GST control); with ELK3, 1.39 fold enrichment (6-mer frequency, TF over GST control).
For the sequence TAAGTT, the binding signal with FLI1 is 1.23 fold enrichment (6-mer frequency, TF over GST control); with ELK1, 1.39 fold enrichment (6-mer frequency, TF over GST control); with GABPA, 1.33 fold enrichment (6-mer frequency, TF over GST control); in the assay with ERG it was 1.25 fold enrichment (6-mer frequency, TF over GST control); with ELF1 it was 1.3 fold enrichment (6-mer frequency, TF over GST control); in the assay with EHF it was 1.38 fold enrichment (6-mer frequency, TF over GST control). Also, the binding signal with SPI1 was 1.31 fold enrichment (6-mer frequency, TF over GST control); in the assay with SPIB it was 1.35 fold enrichment (6-mer frequency, TF over GST control); with ELK3, 1.27 fold enrichment (6-mer frequency, TF over GST control).
Regarding CTTCCC, the binding signal with FLI1 is 2.11 fold enrichment (6-mer frequency, TF over GST control); with ELK1 it was 2.06 fold enrichment (6-mer frequency, TF over GST control); with GABPA, 2.07 fold enrichment (6-mer frequency, TF over GST control); with ERG, 2.19 fold enrichment (6-mer frequency, TF over GST control); with ELF1, 2.29 fold enrichment (6-mer frequency, TF over GST control); with EHF, 2.4 fold enrichment (6-mer frequency, TF over GST control). The binding signal with SPI1 is 3.35 fold enrichment (6-mer frequency, TF over GST control); in the assay with SPIB it was 2.45 fold enrichment (6-mer frequency, TF over GST control); in the assay with ELK3, 2.08 fold enrichment (6-mer frequency, TF over GST control).
As for CTCTCG, the binding signal in the assay with FLI1 is 1.42 fold enrichment (6-mer frequency, TF over GST control); with ELK1, 1.34 fold enrichment (6-mer frequency, TF over GST control); with GABPA, 1.37 fold enrichment (6-mer frequency, TF over GST control); with ERG, 1.44 fold enrichment (6-mer frequency, TF over GST control); with ELF1 it was 1.49 fold enrichment (6-mer frequency, TF over GST control); in the assay with EHF, 1.31 fold enrichment (6-mer frequency, TF over GST control). For the same sequence, the binding signal with SPI1 is 1.45 fold enrichment (6-mer frequency, TF over GST control); in the assay with SPIB, 1.37 fold enrichment (6-mer frequency, TF over GST control); in the assay with ELK3 it was 1.47 fold enrichment (6-mer frequency, TF over GST control).
As for GGGCCT, the binding signal with FLI1 is 1.26 fold enrichment (6-mer frequency, TF over GST control); with ELK1, 1.29 fold enrichment (6-mer frequency, TF over GST control); with GABPA it was 1.3 fold enrichment (6-mer frequency, TF over GST control); with ERG, 1.16 fold enrichment (6-mer frequency, TF over GST control); in the assay with ELF1, 1.27 fold enrichment (6-mer frequency, TF over GST control); with EHF, 1.27 fold enrichment (6-mer frequency, TF over GST control). Besides, the binding signal with SPI1 was 1.15 fold enrichment (6-mer frequency, TF over GST control); with SPIB, 1.23 fold enrichment (6-mer frequency, TF over GST control); with ELK3, 1.32 fold enrichment (6-mer frequency, TF over GST control).
Regarding ATCCGC, the binding signal was 1.82 fold enrichment (6-mer frequency, TF over GST control) with FLI1; 1.86 fold enrichment (6-mer frequency, TF over GST control) with ELK1; 1.57 fold enrichment (6-mer frequency, TF over GST control) with GABPA; 1.93 fold enrichment (6-mer frequency, TF over GST control) with ERG; 1.76 fold enrichment (6-mer frequency, TF over GST control) in the assay with ELF1; 1.82 fold enrichment (6-mer frequency, TF over GST control) with EHF. Also, the binding signal was 1.74 fold enrichment (6-mer frequency, TF over GST control) with SPI1; 1.82 fold enrichment (6-mer frequency, TF over GST control) in the assay with SPIB; 2.04 fold enrichment (6-mer frequency, TF over GST control) with ELK3.
On to TCCCAC, for which the binding signal is 1.31 fold enrichment (6-mer frequency, TF over GST control) with FLI1; 1.42 fold enrichment (6-mer frequency, TF over GST control) with ELK1; 1.36 fold enrichment (6-mer frequency, TF over GST control) with GABPA; 1.37 fold enrichment (6-mer frequency, TF over GST control) with ERG; 1.47 fold enrichment (6-mer frequency, TF over GST control) with ELF1; 1.38 fold enrichment (6-mer frequency, TF over GST control) with EHF. Moreover, the binding signal was 1.34 fold enrichment (6-mer frequency, TF over GST control) with SPI1; 1.26 fold enrichment (6-mer frequency, TF over GST control) with SPIB; 1.27 fold enrichment (6-mer frequency, TF over GST control) in the assay with ELK3.
